Data: PubChem BioAssay (NCI)
Compounds without any hit were thinned out: in the full panel of roughly 79,000, 15% have a hit. Unmarked numbers belong to inactive results. Active and inactive are the calls of the source. Rule as the data show it: active = growth inhibition above about 70%; inactive = the rest.

Assay: NCI Yeast Anticancer Drug Screen. Data for the sgs1 mgt1 strain (AID 161);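 also: 0% = growth of cultures given vehicle only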
Details: S. cerevisiae sgs1 mgt1 strain, at 50.0 µM, active compounds read high
Summary of the method: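 Yeast cells carrying a defined DNA-repair defect were exposed to test compounds. Growth inhibition was measured relative to vehicle-treated controls.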

| SMILES | growth inhibition |
| --- | --- |
| CC(C)Cn1cnc2c(Cl)nc3ccccc3c21 | 23.4% |
| COC(=O)c1nc(N)[nH]c(=O)c1CCCCCc1c(C(=O)OC)nc(N)[nH]c1=O | -9.2% |
| O=C(C(=O)N1CCc2ccccc21)c1c[nH]c2ccccc12 | -11.8% |
| CC(C)(N)C(=O)O | 24.6% |
| O=C(O)CCSc1ccc([N+](=O)[O-])cc1 | -4.75% |
| O=c1oc2ccc3ccccc3c2c2c1CCCCC2 | -14.8% |
| Cc1cc(C)c(S(=O)(=O)ONC(=O)OC(C)(C)C)c(C)c1 | -4% |
| O=C1CC2(CCCc3sccc32)C(=O)N1 (stereo not given) | 1.55% |
| CC1(c2cccc[n+]2Cc2ccccc2S(=O)(=O)[O-])OCCO1 | -8.95% |
| CCCc1cc(-c2ccc(-c3cc(CCC)c(C=O)[nH]3)s2)[nH]c1C=O | -31% |
| CCOC(OCC)C(=O)NC(C)c1ccc(O)c(OC)c1 (stereo not given) | 0.2% |
| CCCCCOC(=O)CC(CC(=O)OCCCCC)C(=O)OCCCCC | 14% |
| CCOc1ccc(CCC(=O)O)cc1 | -1.65% |
| O=C(CC(=O)N1N=C(n2ccc3ccccc32)CC1c1ccccc1)Nc1ccccc1Cl (stereo not given) | -3.5% |
| O=C1CSC(c2ccccc2Br)N1c1nncs1 (stereo not given) | 1.95% |
| CC/C(CC(C)CC)=N\O (stereo not given) | -23.4% |
| CCn1c2ccc(C=O)cc2c2cc([N+](=O)[O-])ccc21 | 7.2% |
| CCOc1c(N=Nc2ccccc2C)c(C)nn1C(N)=S | 18.3% |
| On1c(-c2ccccc2)c(-c2c(-c3ccccc3)n(O)c3ccccc23)c2ccccc21 | -4.9% |
| O=C1NC(=O)C(c2ccc(Cl)cc2)N1 (stereo not given) | -6.3% |

| SMILES | growth inhibition |
| --- | --- |
| N#CC1(c2ccccc2)C(c2ccccc2)CC(O)(c2ccccc2)C(C(=O)c2ccccc2)C1c1ccccc1 (stereo not given) | 3.5% |
| C/C(Nc1ccc(Cl)cc1)=C1/CCOC1=O | 35.5% |
| CCOC(OCC)n1ncnc1NC(=S)NCc1ccccc1 | 3.75% |
| Fc1ccc(CC(F)F)cc1 | 14.4% |
| CC(=O)N(C)c1ccc(N)cc1 | 24.9% |
| C#CCOC(=O)C(N)CC(N)=O (stereo not given) | -40.6% |
| CCN(CC)CCCn1cnc2ncccc2c1=O | 8.8% |
| COCc1ccccc1P(c1ccccc1COC)c1ccccc1COC | 42% |
| COC(=O)C1=C(C(=O)OC)SC(=CC#CC=C2SC(C(=O)OC)=C(C(=O)OC)S2)S1 | 9.45% |
| ClC(=Nc1ccccc1)c1cc(Cl)ccn1 | 8.3% |
| COc1cccc(OC)c1NC(=O)NCCCl | 2.25% |
| O=S(=O)(c1ccccc1)c1cccc2c[n+]3ccccc3cc12 | 39.2% |
| Cc1cc(Cl)c(O)c(-c2cc(-c3ccc([N+](=O)[O-])cc3)c3c(N)[nH]c(=O)nc3n2)c1 | 35.5% |
| Cc1ccccc1N(CC1CO1)CC1CO1 (stereo not given) | -20.8% |
| COc1ccc(CSc2nc3ccccc3nc2-c2cccs2)cc1 | -43.8% |
| CCOc1ccc(NC(=O)C2=C(C)NC(C)=C(C(=O)Nc3ccc(OCC)cc3)C2c2ccc(O)c(OC)c2)cc1 | -14.8% |
| CC(O)c1cc2c(s1)C(=O)c1sccc1C2=O (stereo not given) | 92% (active) |
| Cn1cnc([N+](=O)[O-])c1C(=O)NCc1ccccc1 | 5.15% |
| Cn1c([N+](=O)[O-])cnc1CN1CCN(CCO)CC1 | -39.1% |
| COC(=O)c1c(O)ccc(O)c1C(=O)OC | -13.6% |
